Results on twelve compounds are retold here after PubChem BioAssay (EPA / NIEHS).

Structures are written as SMILES. Inconclusive results are not listed. The source made the active and inactive calls. How the source made its calls, unless noted: active means hit-call score of the fitted dose curve at least 0.9, where 1 is the maximum; inactive means score below 0.9.

By AC50 is commonly meant the concentration at which the activity in the assay is half-maximal.

Experiment [1] in a line: ATG_NFI_CIS: Attagene CIS-FACTORIAL HepG2 Assay for human Nuclear Factor I (NFI) (AID 2282989). Particulars: HepG2 cis-regulatory reporter, NFI response element transcription; actives raise or lower the signal. In a few lines: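 HepG2, transient MRTU, 24 h exposure; RNA→cDNA→PCR→FAM label→HpaI→CE fluorescence. Bidirectional fit, DMSO = baseline.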
In experiment [2] the target is Myc proto-oncogene protein (Homo sapiens) (UniProt P01106). As to the kind of experiment: ATG_Myc_CIS: Attagene CIS-FACTORIAL HepG2 Assay for human Myelocytomatosis (Myc) Proto-Oncogene Transcription Factor (AID 2282990). Particulars: HepG2, Attagene cis-reporter transcription factor activity; actives raise or lower the signal. In a few lines: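 Cells of the HepG2 human liver line bear multiple cis-driven reporter transcription units. Reporter mRNA after 24 h exposure is reverse-transcribed, amplified, labelled and resolved by capillary electrophoresis, with gain- or loss-of-signal fitting relative to DMSO.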
Myc proto-oncogene protein (Homo sapiens), sequence (P01106 whole entry, looked up): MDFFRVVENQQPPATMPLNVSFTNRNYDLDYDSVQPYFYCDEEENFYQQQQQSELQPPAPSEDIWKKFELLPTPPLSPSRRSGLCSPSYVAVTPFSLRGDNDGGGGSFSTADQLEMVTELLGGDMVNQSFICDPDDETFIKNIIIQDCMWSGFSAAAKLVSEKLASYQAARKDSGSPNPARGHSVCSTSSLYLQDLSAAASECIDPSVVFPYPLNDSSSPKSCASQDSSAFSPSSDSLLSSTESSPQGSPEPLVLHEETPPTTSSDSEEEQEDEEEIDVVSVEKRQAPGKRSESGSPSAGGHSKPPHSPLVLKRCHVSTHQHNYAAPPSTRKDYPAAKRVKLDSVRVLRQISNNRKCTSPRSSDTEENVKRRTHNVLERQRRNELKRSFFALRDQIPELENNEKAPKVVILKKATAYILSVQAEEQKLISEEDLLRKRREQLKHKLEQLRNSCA

Experiment [3] in a line: ATG_NF_kB_CIS: Attagene CIS-FACTORIAL HepG2 Assay for human Nuclear Factor Kappa B (NF-kB) (AID 2282991). Particulars: HepG2 Attagene cis-factorial NF-kB reporter mRNA; actives raise or lower the signal. The method in brief:
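HepG2, transient multi-reporter transfection, cis promoter elements (endogenous TFs). 24 h exposure. Total RNA → RT → PCR → 6-FAM label → HpaI → CE. Gain/loss vs DMSO.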

Experiment [4] is described as follows: ATG_NRF2_ARE_CIS: Attagene CIS-FACTORIAL HepG2 Assay for human Nuclear Factor Erythroid 2 Related Factor 2 (NFR2) response to Antioxidant Response Elements (ARE) (AID 2282992).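 On AC50: reporter mRNA level measured by RT-PCR and capillary electrophoresis fluorescence.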 Particulars: HepG2 Attagene ARE/NRF2 reporter, transcription factor activity; actives raise or lower the signal. The method in brief: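 Multiplexed reporter mRNA profiling in HepG2 after a 24 h chemical exposure. Curves fitted in both directions relative to DMSO negative control.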

The nature of experiment [5]: ATG_Oct_MLP_CIS: Attagene CIS-FACTORIAL HepG2 Assay for human Octamer-Binding Transcription Factor (Oct) (AID 2282993). The conditions noted are these: HepG2 Attagene cis-factorial Oct reporter, mRNA; actives raise or lower the signal. The method in brief:
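Multiplexed cis-reporter assay in human liver HepG2 cells, 24 h incubation. Reporter RNA amplified and labelled, then resolved by capillary electrophoresis; DMSO serves as negative control and baseline.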

Experiment [6] concerns the target Cellular tumor antigen p53 (Homo sapiens) (UniProt P04637). The experiment in a line: ATG_p53_CIS: Attagene CIS-FACTORIAL HepG2 Assay for human p53 Transcription Factor (AID 2282994). Particulars: HepG2 p53 cis-element reporter, Attagene mRNA; actives raise or lower the signal. In a few lines: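 Multiplexed reporter mRNA assay in human HepG2 liver cells; cis-regulated units report endogenous factor activity. Values come from bidirectional curve fitting against DMSO negative control after 24 h treatment.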

The target in experiment [7] is human Peroxisome Proliferator-activated Receptor delta (PPARd), PPARD (gene 5467) (UniProt Q03181). As to the kind of experiment: ATG_PPARd_TRANS: Attagene TRANS-FACTORIAL HepG2 Assay for human Peroxisome Proliferator-activated Receptor delta (PPARd) (AID 2283002; active means hit-call score of the fitted dose curve at least 0.9, where 1 is the maximum). The method in brief: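 Cell-based TRANS reporter: HepG2, transient MRTU transfection, 24 h exposure. Readout = reporter mRNA (RT-PCR/CE, 6-FAM). Gain-of-signal fit vs DMSO control.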
human Peroxisome Proliferator-activated Receptor delta (PPARd), PPARD (gene 5467), sequence (Q03181 whole entry, looked up): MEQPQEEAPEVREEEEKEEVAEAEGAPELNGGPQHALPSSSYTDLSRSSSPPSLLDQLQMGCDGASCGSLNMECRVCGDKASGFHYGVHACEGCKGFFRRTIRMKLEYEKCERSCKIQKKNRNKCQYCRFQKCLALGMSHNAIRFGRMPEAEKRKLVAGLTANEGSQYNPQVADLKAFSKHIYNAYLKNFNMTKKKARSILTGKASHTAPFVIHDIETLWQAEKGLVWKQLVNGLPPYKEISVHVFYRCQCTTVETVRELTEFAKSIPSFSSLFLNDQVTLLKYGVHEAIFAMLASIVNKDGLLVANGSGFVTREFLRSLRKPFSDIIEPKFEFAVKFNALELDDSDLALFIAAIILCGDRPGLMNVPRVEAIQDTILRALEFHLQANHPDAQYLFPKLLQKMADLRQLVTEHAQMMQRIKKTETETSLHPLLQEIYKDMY

Experiment [8] deals with Retinoic acid receptor alpha (Homo sapiens) (UniProt P10276). As to the kind of experiment: ATG_RARa_TRANS: Attagene TRANS-FACTORIAL HepG2 Assay for human Retinoic Acid Receptor alpha (RARa) (AID 2283005; active means hit-call score of the fitted dose curve at least 0.9, where 1 is the maximum). The method in brief:
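Reporter transcripts, measured by RT-PCR with fluorescent labeling and capillary electrophoresis after 24 h dosing, reflect activity of an exogenous human RARa–GAL4 fusion in transiently transfected HepG2. Fitted for increase relative to DMSO.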

Experiment [9] has as its target Peroxisome proliferator-activated receptor gamma (Homo sapiens) (UniProt P37231). As to the kind of experiment: ATG_PPARg_TRANS: Attagene TRANS-FACTORIAL HepG2 Assay for human Peroxisome Proliferator-activated Receptor-gamma (PPARg) (AID 2283007; active means hit-call score of the fitted dose curve at least 0.9, where 1 is the maximum). In a few lines: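 Multiplexed reporter transcription units in HepG2, 24 h dosing, reporter transcripts quantified by fluorescent RT-PCR and capillary electrophoresis. Increase over DMSO scored.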

Experiment [10] has as its target Nuclear receptor subfamily 1 group I member 2 (Homo sapiens) (UniProt O75469). As to the kind of experiment: ATG_PXR_TRANS: Attagene TRANS-FACTORIAL HepG2 Assay for human Pregnane X Receptor (PXR) (AID 2283008; active means hit-call score of the fitted dose curve at least 0.9, where 1 is the maximum). In a few lines:
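Measures mRNA induction of a GAL4-UAS-driven reporter in human HepG2 cells transiently expressing PXR fused to Gal4, following 24 h treatment. DMSO served as negative control and baseline.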

In experiment [11] the target is human Retinoic Acid Receptor gamma (RARg), RARG (gene 5916) (UniProt P13631). The experiment in a line: ATG_RARg_TRANS: Attagene TRANS-FACTORIAL HepG2 Assay for human Retinoic Acid Receptor gamma (RARg) (AID 2283009; active means hit-call score of the fitted dose curve at least 0.9, where 1 is the maximum). In a few lines:
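Transient transfection of HepG2 with multi-reporter constructs, then 24 h chemical treatment. Total RNA isolated, reverse-transcribed, PCR-amplified, fluorescently labelled and resolved by capillary electrophoresis; activity scored as mRNA induction versus DMSO.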

Experiment [12] concerns the target human Peroxisome Proliferator-activated Receptor alpha (PPARa), PPARA (gene 5465) (UniProt Q07869). The experiment in a line: ATG_PPARa_TRANS: Attagene TRANS-FACTORIAL HepG2 Assay for human Peroxisome Proliferator-activated Receptor alpha (PPARa) (AID 2283001; active means hit-call score of the fitted dose curve at least 0.9, where 1 is the maximum;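 on AC50: potency for gain of reporter signal over DMSO so agonist or activator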). In a few lines: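 Read-out is fluorescence of reporter cDNA fragments resolved by capillary electrophoresis after RT-PCR. Human HepG2 liver cells carried transfected PPARa-Gal4 chimera and GAL4-UAS reporter units, treated 24 h; activity scored as increase over DMSO.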

The target in experiment [13] is human RAR-related Orphan Receptor beta (RORb), RORB (gene 6096) (UniProt Q92753). The experiment in a line: ATG_RORb_TRANS: Attagene TRANS-FACTORIAL HepG2 Assay for human RAR-related Orphan Receptor beta (RORb) (AID 2283010; active means hit-call score of the fitted dose curve at least 0.9, where 1 is the maximum). In a few lines: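 Readout is reporter-gene mRNA induction, detected as fluorescence after RT-PCR and capillary electrophoresis, fitted for gain of signal against DMSO controls. Transiently transfected HepG2 liver cells carrying GAL4-UAS reporter constructs were treated for 24 hours.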
human RAR-related Orphan Receptor beta (RORb), RORB (gene 6096), sequence (Q92753 whole entry, looked up, the tested form may be a part): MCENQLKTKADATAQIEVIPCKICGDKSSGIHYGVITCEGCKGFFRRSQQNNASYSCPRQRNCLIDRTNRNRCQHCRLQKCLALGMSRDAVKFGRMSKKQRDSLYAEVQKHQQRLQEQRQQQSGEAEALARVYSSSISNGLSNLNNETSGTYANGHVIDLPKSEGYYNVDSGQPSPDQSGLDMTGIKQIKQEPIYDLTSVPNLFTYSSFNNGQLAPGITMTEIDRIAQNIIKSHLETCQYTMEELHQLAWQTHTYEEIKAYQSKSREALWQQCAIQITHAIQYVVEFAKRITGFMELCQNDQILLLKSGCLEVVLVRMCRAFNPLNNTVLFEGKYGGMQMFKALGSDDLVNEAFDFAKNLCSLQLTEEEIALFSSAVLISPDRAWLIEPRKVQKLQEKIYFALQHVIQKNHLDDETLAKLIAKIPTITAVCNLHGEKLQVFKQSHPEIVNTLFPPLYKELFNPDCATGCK

Experiment [14] concerns the target human Retinoic Acid Receptor beta (RARb), RARB (gene 5915) (UniProt P10826). As to the kind of experiment: ATG_RARb_TRANS: Attagene TRANS-FACTORIAL HepG2 Assay for human Retinoic Acid Receptor beta (AID 2283004; active means hit-call score of the fitted dose curve at least 0.9, where 1 is the maximum). In a few lines:
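Fluorescent capillary-electrophoresis detection of GAL4-UAS reporter mRNA defines the endpoint, with induction over DMSO-treated wells scored as activity. Transiently transfected human hepatoma HepG2 cells expressing exogenous NR–Gal4 proteins are exposed to test chemicals for 24 h.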

human Retinoic Acid Receptor gamma (RARg), RARG (gene 5916), sequence (P13631 whole entry, looked up): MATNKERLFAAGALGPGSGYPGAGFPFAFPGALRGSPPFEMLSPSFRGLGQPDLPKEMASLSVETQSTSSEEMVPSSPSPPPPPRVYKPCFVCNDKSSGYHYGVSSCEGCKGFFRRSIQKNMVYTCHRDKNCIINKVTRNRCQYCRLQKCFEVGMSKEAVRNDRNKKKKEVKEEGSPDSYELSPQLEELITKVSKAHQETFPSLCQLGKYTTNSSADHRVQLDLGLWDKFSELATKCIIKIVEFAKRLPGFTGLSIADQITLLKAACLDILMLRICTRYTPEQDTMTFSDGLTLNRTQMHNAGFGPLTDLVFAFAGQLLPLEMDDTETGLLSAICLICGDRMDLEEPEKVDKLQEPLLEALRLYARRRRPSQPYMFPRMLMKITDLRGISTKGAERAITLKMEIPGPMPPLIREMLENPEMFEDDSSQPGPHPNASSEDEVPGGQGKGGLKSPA
Peroxisome proliferator-activated receptor gamma (Homo sapiens), sequence (P37231 whole entry, looked up): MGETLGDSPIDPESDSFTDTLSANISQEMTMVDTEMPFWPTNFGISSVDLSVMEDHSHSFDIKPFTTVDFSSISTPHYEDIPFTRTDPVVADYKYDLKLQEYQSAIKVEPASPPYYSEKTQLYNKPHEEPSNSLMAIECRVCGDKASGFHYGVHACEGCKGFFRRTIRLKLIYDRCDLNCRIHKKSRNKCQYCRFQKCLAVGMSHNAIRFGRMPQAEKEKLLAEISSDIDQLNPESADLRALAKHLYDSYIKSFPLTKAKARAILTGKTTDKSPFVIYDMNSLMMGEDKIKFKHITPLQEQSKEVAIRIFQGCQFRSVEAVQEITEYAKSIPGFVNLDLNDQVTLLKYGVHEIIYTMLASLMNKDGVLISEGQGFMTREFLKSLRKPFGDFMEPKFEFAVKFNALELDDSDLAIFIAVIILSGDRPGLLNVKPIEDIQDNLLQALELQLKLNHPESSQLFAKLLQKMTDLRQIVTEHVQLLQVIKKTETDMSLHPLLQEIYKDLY
Cellular tumor antigen p53 (Homo sapiens), sequence (P04637 whole entry, looked up): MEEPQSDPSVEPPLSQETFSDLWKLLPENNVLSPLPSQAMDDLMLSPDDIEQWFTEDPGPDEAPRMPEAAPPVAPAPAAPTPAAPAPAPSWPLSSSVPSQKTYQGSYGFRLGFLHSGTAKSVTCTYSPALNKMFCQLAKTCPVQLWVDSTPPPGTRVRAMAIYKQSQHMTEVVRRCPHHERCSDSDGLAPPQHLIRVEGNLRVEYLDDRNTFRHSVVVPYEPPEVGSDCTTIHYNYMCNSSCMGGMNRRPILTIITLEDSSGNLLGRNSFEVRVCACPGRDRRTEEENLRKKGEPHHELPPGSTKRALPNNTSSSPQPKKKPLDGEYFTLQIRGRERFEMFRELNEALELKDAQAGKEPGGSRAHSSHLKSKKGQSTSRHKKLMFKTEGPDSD
Retinoic acid receptor alpha (Homo sapiens), sequence (P10276 whole entry, looked up, the tested form may be a part): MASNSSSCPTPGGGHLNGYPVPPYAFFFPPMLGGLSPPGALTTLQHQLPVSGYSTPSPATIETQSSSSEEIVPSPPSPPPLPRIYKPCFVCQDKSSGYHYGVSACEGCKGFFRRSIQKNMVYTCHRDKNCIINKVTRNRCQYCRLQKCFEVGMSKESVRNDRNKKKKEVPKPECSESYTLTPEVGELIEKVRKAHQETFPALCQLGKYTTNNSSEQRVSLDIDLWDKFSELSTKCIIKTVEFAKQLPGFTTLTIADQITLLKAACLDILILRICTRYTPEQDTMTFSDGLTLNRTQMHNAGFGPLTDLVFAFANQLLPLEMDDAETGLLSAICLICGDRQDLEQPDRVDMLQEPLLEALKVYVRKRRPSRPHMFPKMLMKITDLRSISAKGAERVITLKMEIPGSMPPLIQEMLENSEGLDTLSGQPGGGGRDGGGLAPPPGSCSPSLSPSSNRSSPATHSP
Nuclear receptor subfamily 1 group I member 2 (Homo sapiens), sequence (O75469 whole entry, looked up, the tested form may be a part): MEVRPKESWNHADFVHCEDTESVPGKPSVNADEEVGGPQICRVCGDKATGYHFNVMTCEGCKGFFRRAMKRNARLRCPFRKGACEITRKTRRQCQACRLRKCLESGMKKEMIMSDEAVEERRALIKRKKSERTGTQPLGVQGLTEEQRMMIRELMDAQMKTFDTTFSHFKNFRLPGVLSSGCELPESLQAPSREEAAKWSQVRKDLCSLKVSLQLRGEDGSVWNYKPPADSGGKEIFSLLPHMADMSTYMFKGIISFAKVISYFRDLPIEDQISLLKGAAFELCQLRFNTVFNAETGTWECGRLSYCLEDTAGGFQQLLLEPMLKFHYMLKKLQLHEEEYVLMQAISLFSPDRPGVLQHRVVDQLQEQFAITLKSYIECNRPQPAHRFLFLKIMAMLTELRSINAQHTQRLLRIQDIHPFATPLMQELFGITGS
human Peroxisome Proliferator-activated Receptor alpha (PPARa), PPARA (gene 5465), sequence (Q07869 whole entry, looked up, the tested form may be a part): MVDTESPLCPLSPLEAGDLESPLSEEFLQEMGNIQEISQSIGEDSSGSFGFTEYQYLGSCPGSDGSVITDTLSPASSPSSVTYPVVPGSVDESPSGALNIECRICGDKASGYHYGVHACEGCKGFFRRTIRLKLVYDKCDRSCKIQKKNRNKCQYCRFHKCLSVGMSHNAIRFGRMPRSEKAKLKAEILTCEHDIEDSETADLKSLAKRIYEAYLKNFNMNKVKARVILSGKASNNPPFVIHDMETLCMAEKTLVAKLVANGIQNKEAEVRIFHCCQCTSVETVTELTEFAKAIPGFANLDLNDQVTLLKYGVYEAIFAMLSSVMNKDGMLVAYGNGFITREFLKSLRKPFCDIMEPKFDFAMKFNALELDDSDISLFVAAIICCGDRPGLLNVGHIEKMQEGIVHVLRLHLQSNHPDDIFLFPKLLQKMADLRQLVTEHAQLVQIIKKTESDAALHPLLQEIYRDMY
human Retinoic Acid Receptor beta (RARb), RARB (gene 5915), sequence (P10826 whole entry, looked up, the tested form may be a part): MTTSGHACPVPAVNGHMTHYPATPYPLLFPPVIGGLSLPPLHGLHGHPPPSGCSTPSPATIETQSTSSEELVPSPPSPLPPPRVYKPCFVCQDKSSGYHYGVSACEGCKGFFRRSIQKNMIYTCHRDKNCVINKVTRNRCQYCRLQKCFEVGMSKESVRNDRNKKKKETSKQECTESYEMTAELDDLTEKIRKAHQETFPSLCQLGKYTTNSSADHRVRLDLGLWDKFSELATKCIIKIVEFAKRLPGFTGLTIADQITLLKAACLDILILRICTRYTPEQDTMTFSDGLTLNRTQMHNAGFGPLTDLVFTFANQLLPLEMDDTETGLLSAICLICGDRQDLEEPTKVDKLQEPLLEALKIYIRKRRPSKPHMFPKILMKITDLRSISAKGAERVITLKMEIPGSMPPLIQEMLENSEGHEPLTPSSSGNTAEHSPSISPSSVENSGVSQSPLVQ

For the compound `O=c1cc[nH]c(=S)[nH]1`, the call in experiment [1], in experiment [2], in [3], in [4], in [5] and in experiment [6] was inactive. Besides, the compound was classed as inactive in experiment [7], in experiment [8], in experiment [9], in experiment [10] and in [11].
Turning to `Cc1cc(C)c(C(=O)O)c(C)c1`, the compound was called inactive in experiment [1], in [2], in experiment [3], in experiment [4], in experiment [5] and in experiment [6]. Also, the call in experiment [8], in experiment [10] and in experiment [13] was inactive. Moreover, the AC50 in experiment [12] was 33.7 µM (active).
With `Nc1ccc(Cl)cc1Cl`, the compound was called inactive in experiment [1], in [2], in experiment [3], in experiment [4], in experiment [5] and in [6]. For the same compound, the outcome in experiment [12] and in experiment [10] was inactive.
As to `Cc1cccc(C(=O)O)c1`, the outcome in experiment [1], in experiment [2], in experiment [3], in experiment [4], in [5] and in experiment [6] was inactive. The compound was classed as inactive in [12], in [8], in [9], in experiment [10] and in experiment [11].
As for `C=CC(=O)OCCOC1C2CCC1C1CC=CC12` (centres undefined), the outcome in experiment [1], in experiment [2], in experiment [3], in [4], in [5] and in experiment [6] was inactive. The call in experiment [12], in [7] and in experiment [10] was inactive.
As for `Cc1cccc(N(C)C(=S)Oc2ccc3ccccc3c2)c1`, the compound was called inactive in experiment [1], in experiment [2], in experiment [3], in experiment [5], in experiment [6] and in experiment [12]. The result in experiment [7] was inactive. Also, the figures for the AC50 in experiment [4] and in experiment [10] were 19.8 µM (active) and 0.337 µM (active), respectively.
Turning to `FC(F)(F)C(=NOCC1OCCO1)c1ccc(Cl)cc1`, the outcome in [1], in [2], in experiment [3], in [4], in experiment [5] and in experiment [6] was inactive. In addition, the compound was called inactive in experiment [12], in [9], in [10] and in experiment [13].
As to `Nc1ccc(-c2ccc(F)cc2)cc1`, the result in [1], in [2], in [3], in [4], in [5] and in [6] was inactive. Besides, the result in [7], in experiment [9] and in experiment [10] was inactive.
As for `CC(=O)Oc1ccc(C)cc1`, the outcome in experiment [1], in experiment [2], in [3], in experiment [5], in experiment [6] and in experiment [12] was inactive. The compound was classed as inactive in experiment [14], in [9], in experiment [11] and in experiment [13]. The AC50 in experiment [4] is 19.6 µM (active).
As to `OC1CCCCCCCCCCC1`, the compound was called inactive in experiment [1], in experiment [2], in experiment [3], in [4], in [5] and in experiment [6]. Also, the compound was classed as inactive in experiment [7], in [14], in experiment [9] and in experiment [11]. For the same compound, the AC50 in experiment [10] was 8.87 µM (active).
Regarding `CCCCCCC1(C)CCC(=O)O1` (centres undefined), the result in experiment [1], in experiment [2], in experiment [3], in experiment [4], in experiment [5] and in experiment [6] was inactive. Besides, the outcome in [12] and in experiment [9] was inactive. Besides, the AC50 in experiment [10] is 33.2 µM (active).
With `C=C1C2CCC(C2)C1(C)C` (centres undefined), the call in [1], in experiment [2], in experiment [3], in experiment [4], in experiment [5] and in experiment [6] was inactive. Besides, the compound was called inactive in experiment [7], in [8], in experiment [11] and in experiment [13]. The AC50 in experiment [10] was 18.9 µM (active).
